D3 ag = D3 dopamine receptor (human) agonism. max activation, %. hit rate 0.58% among 410,000. D3R DiscoveRx beta-arrestin cells, luminescence, 90 min. AID 652048; in the data active = max activation above about 30%; also: 0% is about no effect
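Agonist-mode cell screen: cells plated at 1500/well and incubated overnight at 37 °C, then exposed to library compounds for 90 min at 37 °C. Detection reagent was added for 30–60 min at room temperature, and luminescence was read.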
D1 PAM = human D1 dopamine receptor positive modulation; P21728; HEK293 TREx D1 cells, calcium flux, dopamine EC20 potentiation; potentiation, % at 10 µM; hit rate 0.036% among 360,000; AID 504651; in the data active = potentiation above about 30%; also: 0% is about no effect
Target sequence (P21728 whole entry, looked up): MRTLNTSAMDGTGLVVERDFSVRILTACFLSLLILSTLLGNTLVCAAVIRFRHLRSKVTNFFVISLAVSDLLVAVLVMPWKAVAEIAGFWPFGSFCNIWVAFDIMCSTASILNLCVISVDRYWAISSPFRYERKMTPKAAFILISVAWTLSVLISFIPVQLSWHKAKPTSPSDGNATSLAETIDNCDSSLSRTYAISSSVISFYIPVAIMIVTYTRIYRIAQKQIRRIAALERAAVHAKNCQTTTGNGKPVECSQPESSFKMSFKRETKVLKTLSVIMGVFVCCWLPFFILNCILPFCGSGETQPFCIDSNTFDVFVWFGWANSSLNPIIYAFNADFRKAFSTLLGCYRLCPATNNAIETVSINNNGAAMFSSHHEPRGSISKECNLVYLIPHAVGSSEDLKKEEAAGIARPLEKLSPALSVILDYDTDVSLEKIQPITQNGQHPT
D1 agonist = activates the human D1 dopamine receptor; HEK293 T-REx D1 cells, calcium flux, agonist mode; hit rate 1% among 360,000; P21728; activation, % at 2 µM; AID 504660; in the data active = activation above about 30%; also: 0% is about no effect
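Tetracycline-induced HEK293 TREx D1 cells, force-coupled to calcium signalling, were dye-loaded with a no-wash calcium kit. Compound was pin-added after a 10 s baseline. Fluorescence was read kinetically at 1 cycle/s for 180 s, with calcium rises flagged as agonism.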
D3 antag = blocks the human D3 dopamine receptor; AID 652054; D3R cells, DiscoveRx beta-arrestin luminescence, antagonist mode; active compounds read low; P35462; hit rate 2.5% among 360,000; max response, negative = inhibition, %; in the data active = max response below about -50%; also: % is scaled to controls: 0 for no effect and ±100 for the full control effect
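Cells expressing the human receptor were seeded at 1500 cells/well, incubated overnight at 37 degrees C in 5% CO2, then exposed to library compounds with dopamine controls for 90 minutes at 37 degrees C before luminescent detection.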
D1 antag = blocks dopamine activation of the human D1 receptor | AID 504652 | HEK293 TREx D1 cells, calcium flux, dopamine EC80; active compounds read low | activity change, negative = inhibition, % at 10 µM | P21728 | hit rate 3.2% among 360,000; in the data active = activity change below about -30%; also: % is scaled to controls: 0 for no effect and ±100 for the full control effect
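After overnight tetracycline induction at 30 C, force-coupled D1 HEK293 cells took up a no-wash calcium dye at room temperature. Compounds were added and monitored 180 s, and the response to EC80 dopamine was then recorded.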
The depositor's hits bear a star; · = not tested or not shown. An excerpt weighted towards active compounds, which were near 6% of everything screened.

SMILES	D3 ag	D1 PAM	D1 agonist	D3 antag	D1 antag
O=C(NCCN1CCC(n2c(=O)[nH]c3ccccc32)CC1)c1c(F)cccc1F	-12.4	·	·	-92.4*	·
CCOC(=O)c1sc(Nc2cccc(Cl)c2)nc1C	-10.0	4.8	1.6	0.7	11.2
CCc1ccc(CNC(=O)C(CC)n2ccc3cc(S(=O)(=O)N4CCCCC4)ccc32)cc1 (configuration not stated)	5.8	-2.1	5.6	·	9.5
O=C(/C=C/c1ccnc2ccccc12)c1cccs1	-1.3	5.6	-0.1	-26.7	2.2
Cc1cc(C)nc(-n2nc(C)c3c2N(Cc2ccccc2F)C(=O)CC3c2ccc(Cl)cc2)n1 (configuration not stated)	-12.9	3.9	-1.8	·	-1.2
Cc1[nH]c2ccc(-c3nnc(SCC(=O)c4ccc(F)cc4)o3)cc2c1C	-4.1	-7.5	2.3	37.8	-40.1*
COc1ccc(C(=O)C2CCCN(C/C=C/c3ccccc3OC)C2)c(OC)c1 (configuration not stated)	-28.3	-8.9	1.4	-72.1*	2.2
CC1(c2ccc(OC(F)F)cc2)NC(=O)N(CC(=O)Nc2cccc(F)c2)C1=O (configuration not stated)	-5.0	-6.5	60.0*	-1.0	-60.8*
COc1ccc(CNC(=O)c2cnc3sc(N4CCCCCC4)nn3c2=O)cc1	17.2	5.3	-0.8	·	-7.0
Cc1ccc2nc(-c3ccc(NC(=O)COc4c(C)ccc(C)c4C)cc3)sc2c1	0.8	-0.1	7.1	·	3.8
CC(=O)c1cccc(NC(=O)c2ccc(CN3CCc4ccccc4C3)cc2)c1	-30.1	-3.5	9.6	-88.7*	10.5
CCOc1ccc2oc(C(=O)NCc3ccccc3CN3CCCC3)c(C)c2c1	-8.8	-22.5	1.0	-27.7	-20.1
CC(=O)c1cc(-c2ccc(F)cc2)n(CC(=O)NC2CCCCCC2)c1C	6.2	-4.2	2.4	·	-4.8
NS(=O)(=O)c1ccc(N2CCN(CCOc3ccc(Cl)cc3)CC2)nc1	36.3*	-9.8	10.2	-11.8	-26.3
CCCN(CCC)CC(O)Cn1cc(/C=C/C(=O)c2cccs2)c2ccccc21 (configuration not stated)	-24.5	-6.3	93.8*	-4.5	-20.9
CCN1CCN(C2=CC3=CC(=C(C#N)C#N)CCC3CC2)CC1 (configuration not stated)	-5.2	17.7	589.7*	18.0	-20.0
Cc1ccc(C(=O)NCc2ccccc2)cc1NC(=O)c1nsc2ccccc12	3.2	-2.1	2.5	·	6.0
CCOc1cc2c(c3c1C(c1ccccc1)N(S(=O)(=O)c1ccc(C)cc1)C3)C(=O)C=CC2=O (configuration not stated)	-17.5	·	·	-114.6*	·
NS(=O)(=O)c1ccc(CCNC(=O)CN2CCC(Cc3ccccc3)CC2)cc1	-6.1	-4.5	18.9	47.2	-44.4*
CC(C)C(NS(=O)(=O)c1cccc2nsnc12)C(=O)Nc1nc2ccc(Cl)cc2s1 (configuration not stated)	-1.6	4.4	1.4	-19.9	4.8
COc1ccc(C(=O)CN2CCN(c3ccc(F)cc3)CC2)cc1	2.5	2.6	1.6	-1.9	-19.4
COC(=O)N/N=C\c1cc2c(cc1Br)OCO2	-5.6	-6.3	-3.0	-15.3	-21.0
NNC(=O)c1ccc(N2CCc3ccccc32)c([N+](=O)[O-])c1	-2.7	-2.3	1.1	-4.6	-33.0*
COC(=O)c1sc2cccc(F)c2c1S(=O)(=O)NCc1ccc(F)cc1	0.1	-5.0	0.9	·	-3.7
CCc1nc(SCC(=O)N2CCc3ccccc32)c2oc3ccccc3c2n1	-3.6	·	·	8.8	·
SMILES	D3 ag	D1 PAM	D1 agonist	D3 antag	D1 antag
COC(=O)c1ccc(CSc2n[nH]c(=S)s2)o1	-7.0	-3.6	0.2	58.4	-3.5
Cc1cc(C(=O)N2CCC2(C)C(=O)NS(=O)(=O)c2cccc(OC(F)F)c2)nn1C (configuration not stated)	74.0*	·	·	0.0	·
Cc1ccc(-c2cc(C(=O)N3CC4(C)CC3CC(C)(C)C4)no2)cc1 (configuration not stated)	0.3	·	·	18.5	·
COc1ccc(C(=O)CSc2nnc(-c3cc(C)on3)o2)cc1	1.3	-1.2	3.1	13.0	-10.6
CN(CCOc1ccccc1)S(=O)(=O)c1ccc2oc3ccccc3c2c1	2.3	7.1	40.4*	17.7	-42.6*
Cc1ccc(CCNC(=O)c2ccc(Cn3c(=O)c4cccn4c4cccnc43)cc2)cc1	0.9	-0.5	2.1	·	2.4
COc1ccc(CCNC(=O)Cn2nnc(-c3cccc(C(F)(F)F)c3)n2)cc1OC	8.1	-1.6	4.0	·	-0.6
CN(C)c1ccc(NC(=O)CN2CCC(C(=O)c3ccc(F)cc3)CC2)cc1	-27.2	-1.9	1.5	-81.6*	-9.7
CCOC(=O)C1=C(CS(=O)(=O)c2ccc(C(C)(C)C)cc2)NC(=O)NC1c1cccc(OC)c1 (configuration not stated)	-11.9	4.0	-0.1	·	5.2
CN(C)c1ccc(N=Nc2ccccc2Br)cc1	-14.8	-3.5	2.1	-26.4	31.0
CCc1ccc(CNCc2c(C(=O)O)n(Cc3ccc(C)cc3)c3cc(C)ccc23)cc1	-9.7	3.1	1.3	·	10.7
Nn1c(SCC(=O)Nc2ccc(F)c(F)c2)nnc1C1CCCCC1	-6.1	-5.5	3.5	-5.2	-52.6*
O=C(Nc1ccc2c(c1)OCO2)c1nn(-c2ccccc2)c(=O)c2ccccc12	13.9	0.7	1.6	-12.5	4.6
COc1ccc(C=NCC2COc3ccccc3O2)cc1OC (configuration not stated)	-27.4	-4.2	1.6	-51.0*	-8.7
CCc1ccc(-n2nc(C)c3c(C)cc(=O)n(CC(=O)N4CCCc5ccccc54)c32)cc1	-7.5	-5.5	1.9	·	-0.8
Nn1c(SCC(=O)NC2CCCCC2)nnc1C1CC1	-6.6	0.4	5.6	-62.5*	-7.1
CCOc1ccc(C2C(C#N)=C(N)Oc3cc(C)n(Cc4ccco4)c(=O)c32)cc1OC (configuration not stated)	2.7	-1.1	1.8	-52.6*	-0.6
Cc1ccc(S(=O)(=O)N(C)C)cc1NC(=O)Nc1ccccc1F	-14.6	-10.9	4.6	-13.7	-43.0*
Cc1ccc2c(=O)cc(C(=O)Nc3sc4c(c3C(=O)NCC3CCCO3)CCCC4)oc2c1C (configuration not stated)	-1.0	-0.5	4.3	·	-1.4
CCOC(=O)Cc1csc(NC(=O)c2cccc(OC)c2)n1	0.5	-5.7	4.4	12.0	-12.3
CCOc1ccc2nc(SCC(=O)c3ccccc3)sc2c1	0.0	2.2	22.5	6.1	-42.5*
O=C(c1ccc(Cl)cc1)c1c[nH]c(C(=O)NNc2cccc(Cl)n2)c1	-0.5	-2.1	2.7	-4.2	-31.4*
Cc1ccc(NC(=O)CN(c2ccc(Cl)cc2)S(=O)(=O)c2cc([N+](=O)[O-])ccc2Cl)c(C)c1	-5.9	-15.2	0.5	2.5	-56.0*
O=C(O)c1ccc(NS(=O)(=O)c2ccc3c(c2)C2C=CCC2C(c2ccccc2F)N3)cc1 (configuration not stated)	5.8	-1.9	0.0	13.5	-34.9*
COc1ccc(C(=O)N/C(=C\c2cccc3ccccc23)C(=O)NCCc2c[nH]c3ccccc23)cc1OC	-4.6	-3.0	8.3	21.0	-1.6

Bioassay records (PubChem BioAssay)
